Data as given in ChEMBL document CHEMBL3988442, “University of Dundee, Small-Polar-MMV Screening Library” (2021).
The campaign covered roughly 38,000 compounds. About 1,200 (3.2%) showed an effect of 50% or more. The median lay at about -58%. For the sample, strong results were picked, then their nearest neighbours and some compounds at random.

Test system: Plasmodium falciparum
Experiment: Calibr Malaria Delayed Death Assay SOP
Assay type: functional, organism-based
Parameters: scale not given: in the data most compounds retested in dose-response had high values
Settings: concentration 4.99e-06 (unit not given; other assays of the set use mol/L)

| SMILES | Percent Effect [%] |
| --- | --- |
| COCCNC(=O)[C@@H]1CCO[C@@H]2CCN(Cc3cnn(C)c3)C[C@@H]21 | -0.06334 |
| Cc1nc(CCN)cc(N(C)Cc2nc3ccc(F)cc3[nH]2)n1 | -113.9 |
| COc1ccc(CN2CCOC[C@H](Oc3cccnc3)C2)cc1 | -114.4 |
| CCOCC1CC2(CCN(C(=O)c3ccc4ccccc4n3)CC2)CO1.O=C(O)C(F)(F)F (configuration not stated) | 2.806 |
| CC(C)CNC(=O)CNc1c(NCc2ccncc2)c(=O)c1=O | -63.87 |
| COc1ccc(C(C)NC(=O)N2CCNC(=O)CC2)cc1F (configuration not stated) | -89.17 |
| COc1cc(OC)c(CNC(=O)NCc2ccc(C#N)cc2)c(OC)c1 | -15.69 |
| Cc1csc(C2CCCCN2C(=O)COCc2nc(C)no2)n1 (configuration not stated) | -74.6 |
| COc1ccccc1N1CCC(CNCc2c(C)nn(C)c2OC)C1 (configuration not stated) | 51.83 |
| CC(NC1CCN(CCS(C)(=O)=O)CC1)c1ccc(Cl)cc1 (configuration not stated) | 56.47 |
| O=C1CCCN1CCC1CCN(C2CCC3(CCNCC3)CC2)CC1 | -113.8 |
| Cc1nc(-c2cccc(N3CCC(N4CCCC(C#N)C4)CC3)c2)cs1 (configuration not stated) | -24.98 |
| CSCc1cc(F)ccc1CNC(=O)N1CCC[C@@H]1CO | -21.18 |
| CNc1cc(C)nc(-c2cc(NC)nc3[nH]ccc23)n1 | 49.01 |
| O=C(NCCc1c[nH]c2ccccc12)C1(n2cnnn2)CCCCC1 | -28.02 |
| COc1ncccc1CNC(=O)C1=NN(c2ccccc2)C(=O)CN1 | -51.2 |
| CSCc1cc(F)ccc1CNCc1cccnc1 | 1.167 |
| COCCC1(CNC(=O)Nc2ccnc(C)c2)CCCC1 | 72.21 |
| O=C(O)C(F)(F)F.O=C(O)C(F)(F)F.c1csc(CN2CCCC3(COCCN(c4cnccn4)C3)C2)c1 (configuration not stated) | 45.61 |
| O=C(O)C(F)(F)F.O=C(O)C(F)(F)F.c1cncc(C2COC3(CCN(Cc4ccsc4)CC3)C2)c1 (configuration not stated) | 12.38 |
| CCOc1cc(C(=O)NS(=O)(=O)c2cccc(C#N)c2)ccc1OC | -127.1 |
| O=C(CN(CC1CCC1)CC(F)(F)F)N1CCCC1 | -123.3 |
| O=C(NCC1(O)CCC1)c1cccc(-n2cccn2)c1 | -36.51 |
| Cc1csc2c(N3CCC(Cn4cc(C(C)(C)O)nn4)CC3)ncnc12 | -16.92 |
| c1ccc(CN2CCCC2)c(CNc2cncc3nnnn23)c1 | 60.42 |
| CCn1nc(C)c(C(=O)NCc2csc(C3CC3)n2)c1C | -85.55 |

| SMILES | Percent Effect [%] |
| --- | --- |
| O=C1NCCCCC1Sc1ccccc1F (configuration not stated) | -25.7 |
| O=C(O)c1ccc(CNC(=O)C2CCN(C(=O)C3CCC3)CC2)s1 | -58.95 |
| Cc1cc(C2CCCN(CC(=O)Nc3nc4c(s3)CCC4)C2)n[nH]1 (configuration not stated) | 86.8 |
| CN1CCN(c2ccccc2CNC(=O)Cc2ccccc2F)CC1 | 75.84 |
| CN1CCN(C[C@@H]2OC[C@H]3CN(CCc4ccccc4)CC[C@H]32)CC1.O=C(O)C(F)(F)F.O=C(O)C(F)(F)F.O=C(O)C(F)(F)F | 64.83 |
| O=C1N(Cc2cccc(F)c2F)CCCC1(O)CNCC1CCCCC1 (configuration not stated) | 73.31 |
| Cc1nn(C)c(Cl)c1CN1CCN(c2nccs2)C(C)C1 (configuration not stated) | -15.39 |
| N#Cc1csc(CNCCOc2ccccc2)c1 | -47.61 |
| O=C(c1ccco1)N1C[C@H]2CN(Cc3cccc(F)c3)C(=O)[C@H]2C1 | -97.73 |
| COCCN1C[C@@H]2[C@@H](OC)CCN(Cc3cccs3)[C@@H]2C1.O=C(O)C(F)(F)F.O=C(O)C(F)(F)F | 66.16 |
| CCS(=O)(=O)N1CCc2ccc(NC(=O)Nc3cccc(C)c3)cc21 | -42.73 |
| Fc1cccnc1N1CCCC(c2nccs2)C1 (configuration not stated) | -23.64 |
| CCn1ccnc1CN1CCCC1C(=O)Nc1nccs1 (configuration not stated) | 84.6 |
| O=S(=O)(CC1CCCCO1)Nc1c(F)cccc1-n1cccn1 (configuration not stated) | -6.246 |
| COC(=O)NCC(=O)NCC(C)(C)c1cccc(Br)c1 | 84.11 |
| CCCn1ncc(CN2CCCCC2CCCOC)c1C (configuration not stated) | -4.874 |
| COc1ccc(CCC2CCCCN2)cc1OC (configuration not stated) | -120.3 |
| Cc1cc(NC(=O)C2CN(Cc3ccccc3)CCO2)ccn1 (configuration not stated) | -48 |
| Cc1cc(CN(C)C2CCCN(c3cccnn3)C2)no1 (configuration not stated) | -12.48 |
| COc1ccc(CN2C[C@@H]3OCCN(CCN(C)C)[C@@H]3C2)cc1.O=C(O)C(F)(F)F.O=C(O)C(F)(F)F.O=C(O)C(F)(F)F | 65.18 |
| CCC(CNC(=O)c1cncc(Br)c1)N1CCc2ccccc2C1 (configuration not stated) | 65.67 |
| Cc1nc(C(C)C)sc1C(=O)NCCSc1nccn1C | -107.8 |
| Oc1ccc(Cl)cc1CNCc1ccccc1C(F)(F)F | 63.6 |
| CC(O)(CN1CCC2(CC1)OCCO2)c1cccc(C(F)(F)F)c1 (configuration not stated) | -10.61 |
| Cc1nn(Cn2ccc(C(=O)N3CCOCC3)n2)c(C)c1Cl | -94.44 |
| Cc1cc(CC(C)Nc2nc(-c3cccnc3)nc3c2CNC3)[nH]n1 (configuration not stated) | -0.4892 |

| SMILES | Percent Effect [%] |
| --- | --- |
| Cc1ccc(CN2Cc3nccn3CC(Cn3cncn3)C2)s1.O=C(O)C(F)(F)F (configuration not stated) | -180.8 |
| O=C(O)C(F)(F)F.O=C(O)C(F)(F)F.c1ccc(CN2CCCC3(CCN(CC4CCCO4)CC3)C2)nc1 (configuration not stated) | 10.98 |
| O=C(CNC(=O)C1(c2ccc(F)cc2F)CCC1)Nc1cccnc1 | -130.4 |
| Cc1ncsc1CNCC(C)c1nc2ccccc2o1 (configuration not stated) | -88.91 |
| Cc1ccc(C2(CN(C)Cc3sccc3C)CCNCC2)nc1 | 76.73 |
| CCN1C(=O)C(C#N)=C(C)/C(=C/C2=Cc3ccccc3OC2)C1=O | -95.4 |
| CN(C)CCOCC1CN(Cc2cccs2)Cc2ccnn2C1.O=C(O)C(F)(F)F.O=C(O)C(F)(F)F.O=C(O)C(F)(F)F (configuration not stated) | 62.34 |
| O=C(c1cscn1)N1CCc2ncc(Cn3cncn3)n2CC1 | -88.92 |
| CN1CC[C@H](N(C)Cc2ccccc2)C[C@H](O)C1 | 2.065 |
| CC(C)c1nsc(N2CCC(OCCN3CCOCC3)CC2)n1 | -47.66 |
| COc1c(CNCCc2c[nH]c3ccccc23)c(C)nn1C | -66.3 |
| CC(C)(C)CNCC1(O)CCCN(Cc2ccccc2F)C1=O (configuration not stated) | 83.8 |
| c1ccc2sc(N3CCN(c4ncnc5c4CCC5)CC3)nc2c1 | -56.68 |
| Cc1noc(CN(C)CC2CCN(CCO)CC2)n1 | -70.26 |
| O=S1(=O)[C@@H](c2ccccc2)[C@H](CO)CN1c1ccccc1 | -141.9 |
| O=C(O)C(F)(F)F.O=C(c1cccc(F)c1)N1CCC2(CC1)CN(c1ccccn1)CCO2 | -103.6 |
| COCC1CN(CCOc2ccc(Cl)cc2)Cc2c1cnn2C.O=C(O)C(F)(F)F.O=C(O)C(F)(F)F (configuration not stated) | -4.236 |
| O=C(O)C(F)(F)F.O=C(O)C(F)(F)F.c1cnc(N2CCOCC3(CCCN(CC4CCOCC4)C3)C2)nc1 (configuration not stated) | -11.39 |
| CN(C)C1CCCN(C(=O)NCCc2cc(F)ccc2F)C1 (configuration not stated) | -83 |
| CC(=O)N(Cc1noc(C)n1)C1CCN(CC2CCCC2)C1 (configuration not stated) | -72.7 |
| Cc1cc(C)nc(NC2CCC(=O)N(C)C2)n1 (configuration not stated) | -38.75 |
| CCc1ccsc1C(=O)NC(C#N)CC(C)C (configuration not stated) | -81.49 |
| CCCc1nc(CN(CC)Cc2ccoc2)no1 | -101 |
| O=C1CCCCCN1CCC(=O)N1CCCC(c2ccn[nH]2)C1 (configuration not stated) | -59.24 |
| Cn1c(N)c2c(=O)n(C)c(-c3ccc(Cl)cc3Cl)cc2c(C#N)c1=O | 5.212 |
| CC1CN(c2ncccc2C(=O)N[C@@H]2CCCc3ccccc32)CCN1 (some centres not stated) | 43.77 |

| SMILES | Percent Effect [%] |
| --- | --- |
| Cc1sc(CS(C)(=O)=O)nc1-c1ccc(Cl)cc1 | -81.11 |
| O=C(c1cccnc1)N1CCC2(CC1)CN(c1ccccn1)CCO2 | -57.82 |
| c1ccc2c3c([nH]c2c1)CN(Cc1cc2n(n1)CCNC2)CC3 | 44.64 |
| Cc1nc(CN2CCC3(C2)CN(Cc2ccco2)C3)cs1 | 1.617 |
| O=C(O)C(F)(F)F.O=C(O)C(F)(F)F.O=C(c1cccnc1)N1CCN2C[C@H](OCc3ccccc3)C[C@H]2C1 | -25.13 |
| Cc1ccsc1CN(CCN(C)C)C(=O)c1cc2ccccc2[nH]1 | -0.6518 |
| O=C(O)C(F)(F)F.O=C(O)C(F)(F)F.c1ccc(CN2CCC3(CC2)CCN(c2ccccn2)C3)nc1 | -1.583 |
| CCN(CC)Cc1ccc(C(=O)NC2CCc3cc(F)ccc32)o1 (configuration not stated) | 13.89 |
| CN(CCCOc1ccccc1)S(=O)(=O)c1cnn(C)c1 | -2.544 |
| CCc1cc(=O)[nH]c(-c2ccc(NC(CO)CC(C)C)nc2)n1 (configuration not stated) | -171.9 |
| O=C(C1CCCO1)N1CCC2(CC1)COCCN(Cc1cccnc1)C2.O=C(O)C(F)(F)F.O=C(O)C(F)(F)F (configuration not stated) | -101.1 |
| CC(C)[C@@H]1CN(S(=O)(=O)c2cccc(C(=O)O)c2)C[C@H]1N(C)C | -75.82 |
| CC(=O)Nc1ccc(-n2ccc3nc(N4CCCC4)ncc3c2=O)cc1 | -5.195 |
| CN1CCN(C(=O)c2cc3occc3n2Cc2ccccc2F)CC1 | -0.5316 |
| O=C(c1c(O)cnc2ccccc12)N1CCCSCC1 | -75.93 |
| CS(=O)(=O)NCc1cnc2n1CCN(Cc1ccco1)CC2.O=C(O)C(F)(F)F | -61.12 |
| CNC(=O)NC(C)c1c(F)cccc1Cl (configuration not stated) | -107.4 |
| CN(C)[C@H]1CCCCN(C(=O)COCc2nc3cc(F)ccc3[nH]2)C1 | -11.74 |
| c1ccc(-n2nnnc2NCc2ccc3c(c2)OCO3)cc1 | -79.7 |
| Cn1cc(CNC2CCCOc3c2ccc2ccccc32)cn1 (configuration not stated) | 61.58 |
| CCc1cccc(N2CCC(NC(=O)CCNC(N)=O)CC2)c1 | -70 |
| COc1cccc(N2CCC(N3CCOC(C(F)(F)F)C3)CC2)c1 (configuration not stated) | -105.8 |
| C=C(C)COc1ccccc1CNCCc1c[nH]cn1 | 4.371 |
| O=C(O)C(F)(F)F.O=C(O)C(F)(F)F.c1csc(CN2CC3(CCN(Cc4ccsc4)C3)C2)n1 | -42.12 |
